Compounds with a hit are over-represented: about 20% of the library has one in this group of screens.
CHX counter = counter-screen for Shiga toxin inhibitors: cycloheximide protein synthesis inhibition. 300,000 compounds, 12% hits. max response, %. cell reporter, cycloheximide protein synthesis inhibition counterscreen; in the data active means max response mostly above about 13%, no sharp cut-off; inactive means mostly below about 14%; further: read at 38.3 µM for the half of the compounds with a filed dose
Shiga inhibitor = blocks Shiga toxin action in Vero cells | inhibition, % at 38.7 µM | AID 2315 | Vero cells, Shiga toxin protein synthesis inhibition reporter | 290,000 compounds, 9.2% hits; in the data active means inhibition mostly above about 28%, no sharp cut-off; inactive means mostly below about 43%
HCMV inh = human cytomegalovirus inhibition. activity change, negative = inhibition, % at 57.5 µM. HFF cells, HCMV-luciferase reporter, 72 h; active compounds read low. AID 1259415. 410,000 compounds, 4.5% hits; in the data active means activity change below about -60%; inconclusive means no clear call, values can overlap the other calls; inactive means above about -39%
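Screen run at 2 compound doses on HFFs infected with reporter HCMV, MOI 1 PFU/cell. Luciferase activity from cell lysates at 72 h post infection gave inhibition relative to buffer-only and Salinomycin wells.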
Pf growth 96h = P. falciparum growth inhibition at 96 hour, primary screen for plastid delayed-death inhibitors. 320,000 compounds, 6.9% hits. P. falciparum luciferase reporter growth, 96 h. Potency, µM (titrated, usually from 28.7 µM), hits mostly inhibitors. AID 504834
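Compounds incubated with erythrocytes infected by luciferase-expressing P. falciparum (2% hematocrit, 0.05% parasitemia final) for 96 hours, 37 C in 5% CO2. Growth inhibition scored as decreased luciferase luminescence.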
Pf growth 48h = inhibits P. falciparum growth in the first generation, 48 h; P. falciparum luciferase growth in erythrocytes, 48 h; Potency, µM (doses to about 28.7 µM), most hits filed as inhibitors; 310,000 compounds, 5.9% hits
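In quantitative HTS format, infected erythrocytes bearing luciferase-reporter parasites were treated for a single generation at 37 C. Luminescence after adding detection reagent served as the growth measure.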
Each line names hits and unclear results; the compound was inactive in the other large screens. Unless noted, the call rests on the fitted dose curve; in most records, active means well fitted inhibition curve with a large enough effect; inconclusive means small, poorly fitted or top-dose-only effect, or another doubt; inactive means no such curve, though single readings can be large or run the other way.

CSc1ccccc1OCc1cc(C(=O)NC(C)Cn2cncn2)no1 (stereo not drawn)	CHX counter 13.4
CCN1CCN(C(=S)Nc2ccc3nc(N4CCN(CC)CC4)cc(C)c3c2)CC1	Pf growth 48h 6.57µM
Cc1ccc(S(=O)(=O)N2C[C@H]3[C@H]4C(=O)N(C)C(=O)[C@H]4CC(=O)[C@H]3[C@@H]2c2ccccc2Cl)cc1	none (no result: CHX counter, Shiga inhibitor, Pf growth 96h, Pf growth 48h)
Cc1ccc(NC(=O)c2nn(C34CC5CC(CC(C5)C3)C4)cc2[N+](=O)[O-])cc1	HCMV inh -76, Pf growth 96h 1.5µM, Pf growth 48h inconclusive
Cc1cc(C)c(O)c(N)c1	Pf growth 96h 2.33µM, Pf growth 48h inconclusive (no result: HCMV inh)
COc1ccc(C(=O)Nc2ccccc2C(=O)O)cc1NC(=O)C(c1ccccc1)c1ccccc1	Pf growth 96h inconclusive
CC1CCC(N2CC(=O)N(C3CCCC3)C(c3ccc(Cl)cc3)C2=O)CC1 (stereo not drawn)	none (no result: CHX counter, Shiga inhibitor, Pf growth 96h, Pf growth 48h)
Cc1ccc(C2=Nc3ccccc3NC(C)(c3ccc(C)o3)C2)o1 (stereo not drawn)	CHX counter 60, Shiga inhibitor 82, Pf growth 96h inconclusive, Pf growth 48h inconclusive
COCCN(C(=S)Nc1ccc(OC)c(Cl)c1)C1CCN(C(C)C)CC1	HCMV inh inconclusive, Pf growth 96h inconclusive
O=C(N/N=C/C=C/c1ccccc1)NC1CCCCC1	CHX counter 16
COc1ccc(N2C(c3ccsc3)=Cc3cc4c(cc3C2c2c[nH]c3ccccc23)OCO4)cc1 (stereo not drawn)	HCMV inh -95.1 (no result: CHX counter, Shiga inhibitor, Pf growth 96h, Pf growth 48h)
CCOC(=O)Cc1csc(NC(=O)COc2ccc(C)c(C)c2)n1	CHX counter 33, Shiga inhibitor 41
NS(=O)(=O)c1ccc(CCNC(=O)COC(=O)/C=C/c2cc(Br)ccc2F)cc1	none (no result: CHX counter, Shiga inhibitor, Pf growth 96h, Pf growth 48h)
COc1ccc(N2CCN(C(=O)Cc3ccc(OC)c(OC)c3)CC2)cc1	Pf growth 96h inconclusive
Cc1ccc(-n2c(SCC(=O)N3CCc4ccccc43)nc3c([nH]c4ccccc43)c2=O)cc1	none (no result: CHX counter, Shiga inhibitor, Pf growth 96h, Pf growth 48h)
CCOCC(=O)N1CCN(c2ccc(F)cc2)CC1	none
COc1ccc(C(=O)Nc2ccccc2C(=O)Nc2cc(C)ccn2)cc1	CHX counter 41 (no result: Shiga inhibitor)
CCN1CCN(C(=O)CSc2cc(=O)n(CC)c3ccccc23)CC1	Pf growth 96h inconclusive (no result: Pf growth 48h)
O=C1CCCC/C1=C/Nc1ccc(S(=O)(=O)Nc2ncccn2)cc1	none
O=C(N/N=C\C=C\c1ccco1)c1cc(-c2ccc3ccccc3c2)n[nH]1	CHX counter 23.8, Shiga inhibitor active, HCMV inh inconclusive
C#CCN(C[C@@H]1[C@@H](OC(=O)NCc2ccccc2)[C@@H](OC(=O)NCc2ccccc2)Cn2c(=O)n(CCCCCC)c(=O)n21)S(=O)(=O)c1ccc(C)cc1	none (no result: CHX counter, Shiga inhibitor, Pf growth 96h, Pf growth 48h)
C[C@@H]1CN([C@@H](C)CO)C(=O)c2cc(NC(=O)C3CCCCC3)ccc2O[C@@H](C)CCCCO[C@H]1CN(C)S(=O)(=O)c1ccc(Cl)cc1	none (no result: CHX counter, Shiga inhibitor, Pf growth 96h, Pf growth 48h)
O=C(CCN1CCc2ccccc2C1)Nc1cccc(F)c1	Pf growth 96h 4.1µM
Oc1ccc(N=Nc2ccc3c(c2)OCCO3)c2ncccc12	CHX counter 48, Shiga inhibitor 95, HCMV inh -103, Pf growth 96h 1µM, Pf growth 48h inconclusive
S=C(NCc1ccco1)Nc1ccc(Cl)c(Cl)c1	CHX counter 31.1
COc1cccc(NC(=S)Nc2cc(C)cc(C)n2)c1	CHX counter 49, Shiga inhibitor 56, HCMV inh -67
Cc1ccc2nc(-c3ccc(NC(=O)CN4C(=O)NC(C)(c5ccc(OC(F)F)cc5)C4=O)cc3)sc2c1 (stereo not drawn)	CHX counter 30, Shiga inhibitor 99, HCMV inh inconclusive
Cc1cc(C)c(S(=O)(=O)c2ccccc2C)c(SCC(C)C)n1	Pf growth 96h 12µM, Pf growth 48h inconclusive
Cn1ccc(C(=O)Nc2cccnc2Cl)n1	none
CC1=NN(C(N)=S)C(=O)C1N=Nc1ccc(O)cc1 (stereo not drawn)	CHX counter 23.6, Shiga inhibitor 32.4
CCCCOc1ccc(CNC(=O)c2cnc3sc(N4CCOCC4)nn3c2=O)cc1	none (no result: CHX counter, Shiga inhibitor, Pf growth 96h, Pf growth 48h)
COc1ccc(/C=C2\SC(=S)N(CCCC(=O)Nc3ccc(O)cc3)C2=O)cc1	CHX counter 35, Shiga inhibitor 51, HCMV inh active, Pf growth 96h inconclusive, Pf growth 48h inconclusive
O=C(N/C(=C/c1cccs1)c1nc2ccccc2[nH]1)c1ccccc1	Pf growth 96h inconclusive
Nc1ccc(N=Nc2ccccc2)c2ccccc12	CHX counter 22.4
Cc1nn(Cc2ccccc2)c(N)c1-c1ccccc1	none
CN1CCN(CC(=O)c2cc(C(C)(C)C)c(O)c(C(C)(C)C)c2)CC1	Pf growth 48h inconclusive (no result: Shiga inhibitor)
CCOc1cc(/C=C(\C#N)c2nc3ccccc3[nH]2)ccc1OC(C)C(=O)O (stereo not drawn)	CHX counter 30, Shiga inhibitor 77
